Only some compounds are listed: those with a hit (about 3.5% of all), similar ones and a draw of the others.
Sm TGR block = qHTS Assay for the Inhibitors of Schistosoma Mansoni Peroxiredoxins. Schistosoma mansoni thioredoxin glutathione reductase (TGR), Q962Y6. purified TGR, DTNB reduction, TNB absorbance 405 nm. Potency, µM (highest dose often 114 µM), hits mostly inhibitors. actives 3% (n = 360,000). AID 485364, 2010; also: nearly all actives have a fitted effect of over 60% in size
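TGR 20 nM + NADPH 100 uM (dispensed conc.), cpd preinc 15 min RT; start with NADPH (500 uM addition) then DTNB (15 mM addition). Kinetic TNB absorbance, 405 nm filter. Four-parameter Hill fit across titration.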
FBPA Giardia inh = qHTS Assay for Inhibitors of Fructose-1,6-bisphosphate Aldolase from Giardia Lamblia; A8B2U2; purified Giardia FBPA; Potency, µM (doses to about 59.6 µM), hits mostly inhibitors; actives 0.71% (n = 290,000); also: nearly all actives have a fitted effect of over 55% in size
Target sequence (A8B2U2 whole entry, looked up): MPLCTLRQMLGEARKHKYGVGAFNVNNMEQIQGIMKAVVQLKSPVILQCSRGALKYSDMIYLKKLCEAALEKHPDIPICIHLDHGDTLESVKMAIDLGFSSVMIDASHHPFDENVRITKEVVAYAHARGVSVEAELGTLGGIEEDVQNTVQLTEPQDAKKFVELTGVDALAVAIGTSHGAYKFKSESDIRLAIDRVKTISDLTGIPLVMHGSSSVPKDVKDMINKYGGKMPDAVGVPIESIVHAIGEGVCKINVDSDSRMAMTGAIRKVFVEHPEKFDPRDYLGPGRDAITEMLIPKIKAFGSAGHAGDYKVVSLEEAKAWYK
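40 nM FBPA preincubated 10 min at RT with compound (up to 57.5 uM final), then substrate plus GAPDH/TPI/NAD/arsenate coupling and diaphorase/resazurin added. Fluorescence read after 20 min at RT, 525/598 nm.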
LmPK inh = qHTS Assay for Inhibitors of Leishmania Mexicana Pyruvate Kinase (LmPK) | Q27686 | purified LmPK, Kinase-Glo ATP luminescence, 1 h | Potency, µM (series often up to 57.5 µM), most hits filed as inhibitors | actives 0.37% (n = 290,000) | AID 1721, 2009
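Purified LmPK (0.1 nM) with 0.5 mM PEP and 0.1 mM ADP in imidazole buffer pH 7.2 with MgCl2/KCl, 1 h at room temperature. ATP formed was read by luciferase luminescence and normalized to no-enzyme and uninhibited controls.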
NS1 function inh = qHTS Assay for Inhibitors of Influenza NS1 Protein Function; Potency, µM (doses to about 46.1 µM); actives 0.4% (n = 270,000); AID 2326, 2010; calls by dose curve; also: actives are rising curves; nearly all actives have a fitted effect of over 50% in size
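A cell-based growth assay was used: compounds that relieve NS1-induced slow growth of budding yeast raise OD600. Assay medium was yeast nitrogen base with ammonium sulphate and -URA supplement, pH 6.0, with 2% galactose.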
Tb PYK inh = qHTS of Trypanosoma Brucei Inhibitors | TbPYK enzyme, Kinase-Glo Plus ATP luminescence, 45 min | Potency, µM (doses to about 76.8 µM), most hits filed as inhibitors | actives 0.12% (n = 410,000) | AID 624173, 2012; also: nearly all actives have a fitted effect of over 50% in size
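Luminescence from Kinase-Glo Plus, added after a 45-minute room-temperature reaction, served as the end-point read-out. The enzyme and substrate were preincubated with compound before ADP (130 uM final) initiated turnover. Concentration-effect curves came from normalized qHTS data.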
RE007 growth inh = qHTS Assay for Inhibitors of the HIV-1 protein Vpr. S. pombe RE007 Vpr strain, BacTiter-Glo ATP luminescence, 24 h. Potency, µM (titrated, usually from 92.2 µM), usual class: inhibitors. actives 0.21% (n = 360,000). AID 651644, 2012; active = well fitted falling curve with a large enough effect; inconclusive = small, poorly fitted or top-dose-only effect; inactive = no such curve, though single readings can be large or run the other way; also: nearly all actives have a fitted effect of over 50% in size
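Fission yeast RE007 carrying one integrated HIV-1 vpr copy, seeded at OD 0.01 in PMG+AL medium with 23 nL pinned compound. Grown 24 h at 30 degrees; viability read by BacTiter-Glo luminescence after 5 min.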
A number is an active result; 0 = inactive; ? = inconclusive; - = no result given; [ ] = dose if it differs, or a comment. Unless noted, calls follow the shape of the dose curve; as a rule, active = well fitted curve in the direction sought with a large enough effect; inconclusive = small, poorly fitted or top-dose-only effect, or another doubt; inactive = no such curve, though single readings can be large; an effect the other way counts as inactive or inconclusive.

SMILES	Sm TGR block	FBPA Giardia inh	LmPK inh	NS1 function inh	Tb PYK inh	RE007 growth inh
Cc1ccccc1C(=O)NN1C(=O)CSC1=S	0	0	0	0	0	0
S=c1c2c(nc3nc[nH]n13)CCC2	18µM	2.5µM	0	0	0	?
Cn1cccc1/C=C1\C(=O)NC(=O)N(Cc2ccco2)C1=O	40µM	0	0	-	0	0
COc1ccc(N2CCN(c3ccc(-c4nc(-c5ccccc5C)no4)cc3[N+](=O)[O-])CC2)cc1	0	-	-	-	0	-
C=CCc1ccccc1OCC(O)CNC(C)C (stereo not drawn)	25µM	0	0	0	0	0
CCn1c2ccccc2c2cc(CN3CCN(Cc4cc(OC)c(O)c(OC)c4)CC3)ccc21	35µM	-	-	-	0	-
O=C(N/N=C/c1cc(Br)c(Br)o1)C(O)c1ccccc1 (stereo not drawn)	40µM	0	0	0	0	0
CC1(C)CC(=O)C(C=NCCN2CCN(C(=O)c3ccc(Br)cc3)CC2)=C(O)C1	28µM	0	0	0	0	0
CCCCOc1ccc(C(=O)N/C(=C\c2ccc(OC)cc2)C(=O)OCc2ccco2)cc1	0	0	0	0	0	0
COC(=O)CCCC1=CC2=C(c3ccccc3)C(=O)C(C)(OC(=O)C3CCCC3)C(=O)C2=CN1Cc1ccccc1 (stereo not drawn)	-	0[12.9 µM]	0[11.5 µM]	-	-	-
CCN(C)Cc1c(C(=O)N2CCc3ccccc3C2)nc2ccc(Cl)cn12	35.5µM	0	0	0	0	0
O=C(CSc1n[nH]c(-c2ccco2)n1)N1c2ccccc2Sc2ccccc21	35µM	0	0	0	0	0
CSCC[C@H](NC(=O)[C@H](CC(C)C)NC(=O)[C@H](CO)NC(=O)[C@H](CCC(=O)O)NC(=O)[C@H](CC(C)C)NC(=O)[C@H](Cc1ccc(O)cc1)NC(=O)[C@H](CCCCN)NC(=O)[C@H](CCCCN)NC(=O)[C@H](C)NC(=O)[C@H](CO)NC(=O)[C@H](CC(C)C)NC(=O)[C@H](CCC(N)=O)NC(=O)CNC(=O)[C@H](CC(C)C)NC(=O)[C@H](CC(C)C)NC(=O)[C@H](CCCCN)NC(=O)[C@H](CO)NC(=O)[C@H](Cc1ccccc1)NC(=O)[C@H](CC(=O)O)NC(=O)[C@H](CO)NC(=O)[C@@H](NC(=O)[C@H](Cc1ccccc1)NC(=O)[C@@H](NC(=O)CNC(=O)[C@H](CC(=O)O)NC(=O)[C@H](C)NC(=O)[C@@H](N)Cc1cnc[nH]1)C(C)C)[C@@H](C)O)C(N)=O	-	0	-	-	-	-
C(=N\Nc1nc2ccccc2s1)/c1ccccn1	0	?	?	0	0	14µM
Cc1ccc2nc(-c3ccc(Cl)c(NC(=O)c4ccc5c(c4)OCCO5)c3)oc2c1	0	-	-	-	0	-
CCOc1ccc(/C=C(\C#N)C(=O)Nc2sc3c(c2C(=O)OC)C(C(=O)OC)CC3)cc1OC (stereo not drawn)	0	-	-	-	?	-
O=[N+]([O-])c1ccc(/C=N/NC(=S)Nc2ccc(Cl)cc2Cl)s1	45µM	0	0	0	0	0
O=C(Nc1nc2n(n1)C(c1ccc(F)cc1)C=C(c1ccccc1)N2)c1cccc([N+](=O)[O-])c1 (stereo not drawn)	0	-	-	-	0	-
CC(=O)Nc1ccc(CN2CCc3c([nH]c4ccccc34)C2C(C)(C)C)cc1 (stereo not drawn)	50µM	0	0	0	0	0
CCOc1cc(C2C3=C(CCCC3=O)N(C)C3=C2C(=O)CCC3)cc(Cl)c1O	35.5µM	0	0	0	0	0
CCC(C)c1ccccc1NC(=O)C(C)NCCN(C)C (stereo not drawn)	40µM	?	0	0	0	0
O=C(O)COc1ccccc1C1C2C(=O)N(c3ccccc3)C(=O)C2ON1c1ccccc1 (stereo not drawn)	22µM	0	0	0	0	0
COc1ccc(OC)c(-n2c(-c3cc(-c4ccco4)[nH]n3)n[nH]c2=S)c1	0	0	0	0	3.2µM	0
CCOc1ccccc1NC(=O)Nc1cccc(S(N)(=O)=O)c1	0	0	0	0	0	0
CCN(CC)CCCN1C(=O)C(=O)/C(=C(/O)c2ccc(OC)cc2)C1c1ccco1 (stereo not drawn)	-	-	-	-	0	0
SMILES	Sm TGR block	FBPA Giardia inh	LmPK inh	NS1 function inh	Tb PYK inh	RE007 growth inh
COc1ccc(O)c(-c2c(-c3ccc(Cl)cc3)n[nH]c2C)c1	50µM	?	0	0	0	0
O=C(c1ccco1)N1CCN(C(=O)c2ccc(Cn3cc(Br)cn3)o2)CC1	40µM	0	0	0	0	0
Cc1ccc(CN(Cc2ccco2)C(=O)c2ccccc2Cl)o1	0	-	-	-	0	-
CNC(=O)C1CCC(Cn2c(=O)c3sccc3n(Cc3cc(C)ccc3C)c2=O)CC1 (stereo not drawn)	0	-	-	-	0	-
CC(=O)c1cccc(NC(=O)c2ccc3nc(Cc4ccccc4)oc3c2)c1	0	-	-	-	0	-
Cn1c(=O)c([N+](=O)[O-])c(-n2cnc3ccccc32)c2ccccc21	16µM	0	0	0	0	0
c1ccc(C[n+]2csc3ccccc32)cc1	4.5µM	0	0	0	?	0
CN(C)c1ccc(C2C3C(=O)N(c4ccc(C(=O)O)cc4)C(=O)C3ON2c2ccccc2)cc1 (stereo not drawn)	0	0	0	0	0	0
CCOC(=O)c1ccc(NC(=O)CSc2nccn2-c2ccc(OCC)cc2)cc1	0	-	-	-	0	-
CCc1ccc(NC(=O)c2ccc(NS(=O)(=O)c3c(C)noc3C)cc2)cc1	0	-	-	-	0	-
O=C(CCl)N=c1sccn1Cc1ccc(Cl)cc1Cl	13µM	0	0	-	0	0
O=C1c2oc3ccc(Cl)cc3c(=O)c2C(c2ccccn2)N1CCCN1CCOCC1 (stereo not drawn)	13µM	0	0	?	0	0
CS(=O)(=O)Nc1nc2n(n1)C(c1ccccc1)C=C(c1ccc(Br)cc1)N2 (stereo not drawn)	22.4µM	0	0	0	0	0
COc1ccc(S(=O)(=O)Nc2cccc(-c3ccc(N4CCOCC4)nn3)c2)cc1F	0	-	-	-	0	-
CCCn1nnc(NC(=O)c2ccc(-c3cccc(Cl)c3)o2)n1	0	0	0	0	0	0
CCOC(=O)N1CCc2c(sc(NCc3ccc(N(C)C)cc3)c2C(=O)Nc2ccccc2OCC)C1	0	-	-	-	0	-
Cc1ccc(CN2CCC(CNC(=O)c3cc4ccc5cccnc5c4[nH]3)CC2)cc1	0	-	-	-	0	-
CCn1nnc(NC(=S)NC(=O)c2ccc(-c3cccc(Cl)c3)o2)n1	13µM	?	0	0	0	0
c1ccc(COC2CCCN(Cc3nc(-c4cnccn4)no3)C2)nc1 (stereo not drawn)	?	0	0	0	0	0
COc1ccc(-c2ccc(CCC(=O)O)n2CC(=O)Nc2cccc(Cl)c2C)cc1	0	-	-	-	0	-
COc1ccc(CCN(C)Cc2ccc(OC)c(OCc3ccccc3)c2)cc1OC	0	0	0	0	0	0
COc1ccc(C(=O)O/N=C2\C(=O)N(C)c3ccccc32)cc1	-	-	-	-	0	?
COc1ccc(-c2nc3ccccc3[nH]2)cc1	0	0	12.6µM	0	?	?
c1cncc(-c2nc(-c3ccco3)cs2)c1	7.9µM	0	0	0	?	0
